Laboratory results from PubChem BioAssay (NCI).
Several values for one entry are separate records, joined by “and”; a condition that tells them apart may be missing. Equal entries are not always repeated. About 83,000 compounds went through this panel and 20% of them were active in at least one assay; those are over-represented in the sample as a whole.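 The endpoint reported here, percent growth, reads 100 for growth as untreated, 0 for no net growth and -100 for all cells dead.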 A number with no mark means an inactive call. Activity calls are given as the source filed them. Rule for the calls: active = growth percent below 10; inactive = the rest.

Tested on: MDA-MB-468 breast
Experiment: NCI-60 one-dose screen, 48 h (100 = growth as untreated, 0 = no growth, -100 = all killed)
Details: 10 µM unless noted

With COc1ccc(/C=C/C(=O)c2cc3c(N)c(C(=O)Nc4ccccc4)sc3nc2C)cc1 as the compound, how does the growth read?
Its growth is 15.3%.

For Cc1ccc(C)n1-c1ccsc1C(=O)NNC(=O)C(Cl)Cl, which growth is on record?
The growth was 103%.

Which growth does the source give for N/C(=N\OC(=O)c1ccccc1)C(Cc1ccccc1)C(=O)NOC(=O)c1ccccc1 (stereo unspecified) here?
Its growth is 66.1%.

How did the growth turn out when COc1ccc2c(c1)CCCC21C(=O)Nc2ccccc21 (stereo unspecified) was run?
Its growth is 103%.

For COc1ccc(-c2nc(-c3ccccc3)c(-c3ccccc3)[nH]2)cc1OC1CCCCC1, which growth is on record?
The growth was 73.1%.

With O=[N+]([O-])c1ccc(N/N=C\c2cc(Br)ccc2O)nc1 as the compound, how does the growth read?
Its growth is -19.7% (active) and -13.5% (active).

For CS(=O)(=O)c1nccc(-c2c(-c3cccc(OCc4ccccc4)c3)nc3sccn23)n1, which growth is on record?
Its growth is -65.1% (active).

How did the growth turn out when O=C(NNc1ccccc1)C1CCCN1 (stereo unspecified) was run?
Its growth is 81%.

Which growth does the source give for CC(C)C(C)(C)C(=O)C(C)(C)C(C)(C)C here?
Its growth is 90.1%.

How did the growth turn out when COc1ccc(C(=O)OC2C(OC3C(O)COC(O[C@H]4C[C@H]5[C@@H]6CC=C7C[C@@H](O)CC[C@]7(C)[C@H]6CC[C@]5(C)[C@H]4[C@H](C)C(=O)CCC(C)C)C3OC(C)=O)OCC(O)C2O)cc1 (stereo partly specified) was run?
Its growth is -34.1% (active).

How did the growth turn out when Cc1cc(C)c2c(N)c3cccc(C)c3nc2n1 was run?
The growth was -54.4% (active).

With CNC(=O)c1cc(Oc2ccc3nc(Nc4ccc(Cl)c(C(F)(F)F)c4)ccc3c2)ccn1 as the compound, how does the growth read?
Its growth is 45.3%.

COc1ccc(N=C(c2ccccc2)C2C(=O)c3ccccc3C2=O)cc1 was tested. Which growth did it give?
The growth was 72.5%.

How did the growth turn out when N[C@H](C(=O)O)[C@@H]1CC(Cl)=NO1 was run?
The growth was 29.4% [20 µM].

How did the growth turn out when CCN(CC)C(=O)c1cccnc1 was run?
Its growth is 109%.

For O=S(=O)(NCCCNc1nccc(-c2c(-c3cccc(F)c3)nc3sccn23)n1)c1cccc2ccccc12, which growth is on record?
The growth was 59.3%.

How did the growth turn out when COc1ccc(OC)c(-c2cn3nc(-c4c[nH]c5ccc(Br)cc45)sc3n2)c1 was run?
Its growth is 59.1%.

How did the growth turn out when CCc1c2c(nc3ccc(OCc4ccc(B(O)O)cc4)cc13)-c1cc3c(c(=O)n1C2)COC(=O)[C@]3(O)CC was run?
Its growth is -48.4% (active).

COc1cccc(C(=O)NNc2nc(Cl)nc(Cl)n2)c1 was tested. Which growth did it give?
The growth was 102%.

Oc1ccc(-c2nc3ccc4[nH]ncc4c3c3c2CCCC3)c(F)c1 was tested. Which growth did it give?
The growth was 18.2%.

Which growth does the source give for Cn1cc(-c2nc(-c3cn(C)c4ncccc34)cs2)c2cc(F)ccc21 here?
The growth was -8.46% (active).
